The values that follow come from ChEMBL document CHEMBL3433997, “St. Jude Leishmania screening dataset” (2016).

SMILES strings stand for the structures.

What all share (type): functional
The target in experiment [1] is Solute carrier family 2, facilitated glucose transporter member 1 (Homo sapiens) (UniProt P11166). Put plainly: ST_JUDE_LEISH: Cytotoxicity at 2uM final concentration against transgenic Leishmania Mexicana promastigotes LmGLUT1 that are glucose transport deficient and complemented with the human glucose transporter GLUT1. Activity is measured by DNA content using SYBR green in vitro.
Chain of Solute carrier family 2, facilitated glucose transporter member 1 (Homo sapiens) (P11166 whole entry): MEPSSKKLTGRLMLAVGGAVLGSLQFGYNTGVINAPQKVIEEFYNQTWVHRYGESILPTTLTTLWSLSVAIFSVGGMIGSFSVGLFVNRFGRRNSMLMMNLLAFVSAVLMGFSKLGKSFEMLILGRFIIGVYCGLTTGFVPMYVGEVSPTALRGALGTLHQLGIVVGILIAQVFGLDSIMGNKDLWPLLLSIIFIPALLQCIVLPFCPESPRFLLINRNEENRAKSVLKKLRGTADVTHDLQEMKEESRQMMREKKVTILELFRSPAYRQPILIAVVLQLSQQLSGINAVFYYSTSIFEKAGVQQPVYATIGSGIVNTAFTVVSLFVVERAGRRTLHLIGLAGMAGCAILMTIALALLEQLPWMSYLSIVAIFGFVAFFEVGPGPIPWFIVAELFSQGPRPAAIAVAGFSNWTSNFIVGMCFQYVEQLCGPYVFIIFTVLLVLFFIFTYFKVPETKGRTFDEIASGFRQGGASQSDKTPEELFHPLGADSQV

For experiment [2], the target named is Hexose transporter 1 (Plasmodium falciparum) (UniProt O97467). In words: ST_JUDE_LEISH: Cytotoxicity at 2uM final concentration against transgenic Leishmania Mexicana promastigotes LmPfHT that are glucose transport deficient and complemented with the Plasmodium falciparum hexose transporter. Activity is measured by DNA content using SYBR green in vitro.
In experiment [3] the target is Glucose transporter (Leishmania mexicana) (UniProt O61059). Put plainly: ST_JUDE_LEISH: Cytotoxicity at 2uM final concentration against transgenic Leishmania Mexicana promastigotes LmGT2 that are glucose transport deficient and complemented with the L. Mexicana glucose transporter 2. Activity is measured by DNA content using SYBR green in vitro.

For `COc1ccccc1C1CCN(C2CCC(NC(=O)/C=C/c3ccc(OC(F)(F)F)cc3)CC2)CC1` (stereo not given), the inhibition in experiment [1] amounted to 0.94%; in experiment [2], 1.54%; in experiment [3], 2.36%.

Regarding `CN(C(=O)Nc1ccc(F)cc1)C1CCN(CCCCCNC(=O)/C=C/c2ccc(Cl)c(Cl)c2)CC1`, the figures for the inhibition in experiment [1], in experiment [2] and in experiment [3] were 1%, 1.65% and 2.01%, respectively.

With `CN(C)CCOc1ccc2c(c1)CN(C)CC2c1ccccc1` (stereo not given), the inhibition in experiment [1] worked out at 1.17%; in experiment [2], 0.33%; in experiment [3], 0.03%.

For `COc1ccc(Br)cc1C1Nc2ccc3ccccc3c2C2=C1C(=O)CC(c1ccccc1)C2` (stereo not given), the inhibition in experiment [1] was 1.86%; in experiment [2], 2.25%; in experiment [3] it was 3.67%.

In the case of `CC1CN(c2ccc(NC(=O)c3ccc(F)cc3)cc2)CCN1Cc1cccc(F)c1` (stereo not given), the values for the inhibition in experiment [1], in experiment [2] and in experiment [3] were 3.88%, 2.84% and 4.01%, respectively.

Turning to `COc1ccc(CNC2CCN(C)CC2)cc1-c1ccc(S(=O)(=O)NC2CCC2)s1`, the inhibition in experiment [1] was 1.49%; in experiment [2], 4.46%; in experiment [3] it was 0.46%.

In the case of `COc1ccc(OC)c(Cc2c(C)nc3nc(N)nc(N)c3c2C)c1`, the inhibition in experiment [1] was -0.27%; in experiment [2] it was 0.88%; in experiment [3] it was -3.07%.

Regarding `Cc1cccc2nc(-c3cccc(-c4cccc(CNCCc5cccn5C)c4)c3)[nH]c12`, the inhibition in experiment [1] was 0.04%; in experiment [2], 2.29%; in experiment [3], -0.27%.

Turning to `CCCCOc1ccc(/C=C/c2ccc(-c3c(C)[nH]c(C)c(Cl)c3=O)s2)cc1`, the inhibition was -1.17% in experiment [1], 2.35% in experiment [2] and -1.25% in experiment [3].

With `COc1ccc(-c2ccc(NC(=O)c3ccc(Cl)cc3)cc2)cc1CN1CCCN(C)CC1`, the figures for the inhibition in experiment [1], in experiment [2] and in experiment [3] were 5.26%, 4.81% and 5.6%, respectively.

For `N#Cc1ccccc1Sc1ccccc1C(=O)Nc1ccc2ccccc2n1`, the inhibition in experiment [1] turned out to be 7.84%; in experiment [2], 11.5%; in experiment [3], 7.12%.

`Cc1cc(C(=O)Nc2ccc3c(c2)CCN3C2CCN(Cc3ccc4nsnc4c3)C2)no1` (stereo not given): the inhibition in experiment [1] was found to be 3.24%; in experiment [2] it was 2.32%; in experiment [3], 5.35%.

Turning to `CN1CCc2cc(I)c(O)cc2C1Cc1ccccc1Cl` (stereo not given), the results for the inhibition in experiment [1], in experiment [2] and in experiment [3] were 1.98%, 3.88% and 2.59%, respectively.

Take `O=C(Cc1ccccc1)NC(c1ccc(Cl)cc1)c1ccc2cccnc2c1O` (stereo not given): the inhibition was 6.92% in experiment [1], 4.47% in experiment [2] and 1.97% in experiment [3].

Consider `CCN(CC)CCCn1c(N)c(-c2nc3ccccc3[nH]2)c2nc(C#N)c(C#N)nc21`, for which the inhibition in experiment [1] was 7.13%; in experiment [2] it was 6.56%; in experiment [3] it was 4.63%.

With `O=C(/C=C/c1ccc(Cl)c(Cl)c1)NC1CCN(Cc2ccc(O)cc2)C1` (stereo not given), the results for the inhibition in experiment [1], in experiment [2] and in experiment [3] were 1.46%, -0.06% and -0.76%, respectively.

`CN1CCN(c2cc(-c3cccc(C(F)(F)F)c3)nc(-c3ccncc3)n2)CC1`: the inhibition is 2.69% in experiment [1], 4.44% in experiment [2] and -2.16% in experiment [3].

For the compound `c1ccc(CCNCc2ccc(-c3ccc(CNc4ccc5ncccc5c4)cc3)cc2)cc1`, the inhibition came out at 9.9% in experiment [1], 1.61% in experiment [2] and 2.13% in experiment [3].

As to `CCCCc1cc(NCc2ccncc2)nc(Nc2ccc(C)cc2)n1`, the inhibition in experiment [1] worked out at 15.4%; in experiment [2], 5.93%; in experiment [3], 2.33%.

Turning to `Cc1ccc(S(=O)(=O)c2nc(S(=O)(=O)c3ccccc3)sc2NCC2CCCO2)cc1` (stereo not given), the results for the inhibition in experiment [1], in experiment [2] and in experiment [3] were 11.8%, 11.1% and 9.48%, respectively.

`Cc1cc(-c2cccc(CNCc3ccc(F)cc3)c2)ccc1S(=O)(=O)NCCN1CCCC1`: the inhibition in experiment [1] is -0.89%; in experiment [2], 0.36%; in experiment [3], 0.1%.

Take `COc1ccc2[nH]ccc(=NN=Cc3ccc(F)cc3)c2c1`: the figures for the inhibition in experiment [1], in experiment [2] and in experiment [3] were 2.33%, -0.63% and -0.34%, respectively.

Take `CC12CCC(=O)N1C(C(=O)Nc1cccc(C(=O)Nc3cccc(C(F)(F)F)c3)c1)CS2` (stereo not given): the inhibition in experiment [1] was determined as 5.52%; in experiment [2] it was 6.47%; in experiment [3], 6.41%.

On to `O=C(Cc1c[nH]cn1)Nc1cccc(-c2cccc(-c3nc4cc(F)ccc4[nH]3)c2)c1`, for which the inhibition is -1.27% in experiment [1], -0.43% in experiment [2] and -2.58% in experiment [3].

Turning to `COc1cc(NC(=O)c2sc(-c3ccc(Cl)cc3)cc2NC(=O)c2cccc(N(C)C)c2)ccc1OCCN1CCCC1`, the inhibition in experiment [1] turned out to be 0.3%; in experiment [2], 0.22%; in experiment [3], 0.53%.

Turning to `COCCNCc1ncsc1-c1ccc2c(Nc3cc(O)ccc3C)ccnc2c1`, the inhibition in experiment [1] was 1.05%; in experiment [2], 0.61%; in experiment [3], 1%.

For the compound `SC(=Nc1ccc(Cl)c(Cl)c1)NN=Cc1ccccn1`, the inhibition in experiment [1] is 1.55%; in experiment [2], 1.69%; in experiment [3], -1.58%.

As to `CC(C)Cc1nc(N2CCOCC2)c2nnn(Cc3ccccc3)c2n1`, the inhibition in experiment [1] is 3.23%; in experiment [2] it was 1.31%; in experiment [3] it was 1.84%.

In the case of `COc1ccc(OC)c(Cc2cnc3nc(N)[nH]c(=O)c3c2C)c1`, the figures for the inhibition in experiment [1], in experiment [2] and in experiment [3] were 3.38%, 4.59% and 5.15%, respectively.

As for `O=C(NCc1ccc(C(=O)NCc2cccc3ccccc23)cc1)c1ccc(O)c(-c2ccc(Cl)c(Cl)c2)c1`, the inhibition was 0.64% in experiment [1], 2.17% in experiment [2] and 0.96% in experiment [3].

Turning to `CC1(C)N=C(N)N=C(N)N1OCc1ccc2c(c1)OCO2`, the results for the inhibition in experiment [1], in experiment [2] and in experiment [3] were 9.15%, 6.63% and 13.4%, respectively.

As to `COc1cc(NCCCNCc2cn(S(=O)(=O)c3ccccc3)c3ccccc23)nc2ccccc12`, the inhibition in experiment [1] worked out at 3.92%; in experiment [2], 4.04%; in experiment [3], 3.17%.

Consider `CN(C)CCNCc1ccc(-c2cccc(-c3nc4ccccc4[nH]3)c2)cc1`, for which the inhibition amounted to 10.5% in experiment [1], 8.93% in experiment [2] and 8.27% in experiment [3].

For `Fc1ccc2[nH]c(-c3ccc(-c4ccc(CNCC5CCCO5)cc4)cc3)nc2c1` (stereo not given), the inhibition was 12.4% in experiment [1], 11.2% in experiment [2] and 7.73% in experiment [3].

Consider `CNC(=O)c1cnc(Nc2ccc(N3CCN(C)CC3)cc2)nc1Nc1ccccc1OC`, for which the inhibition was found to be 4.96% in experiment [1], 4.09% in experiment [2] and 3.41% in experiment [3].
